Assay results: the supplement of paper PMC3334620
Whole data set: some 33,000 sequences, median “E-score (-0.5 to 0.5)” near -0.04, cut for the highest 2% near 0.36. What follows is part of a selection rich in the highest values, with near analogues and random picks from the rest.

Target: T1, Hmlalpha2 (UniProt P0CY09)
T1 sequence: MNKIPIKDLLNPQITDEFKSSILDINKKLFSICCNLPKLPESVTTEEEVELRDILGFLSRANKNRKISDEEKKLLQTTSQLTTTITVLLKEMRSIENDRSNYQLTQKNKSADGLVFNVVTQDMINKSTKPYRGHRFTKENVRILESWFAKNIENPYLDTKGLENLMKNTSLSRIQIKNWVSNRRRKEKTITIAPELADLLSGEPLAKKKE
Test: PBM E-score (8-mer binding enrichment) (E-score (-0.5 to 0.5)); higher = stronger / more preferred TF binding
Settings: protein concentration: 200 nM; construct: GST-full length
Method: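 Universal 'all 10-mer' protein binding microarrays (Agilent AMADID 015681) probed with GST-tagged S. cerevisiae TFs (full-length or DBD) made by in vitro transcription/translation (PURExpress), about 100-200 nM. Bound TF was detected with fluorescent anti-GST. Each ungapped 8-mer (which stands for itself and its reverse complement) is scored by the PBM enrichment score (E-score), a modified Wilcoxon-Mann-Whitney statistic from -0.5 to +0.5, computed with the Universal PBM Analysis Suite. Scale: above 0.35 generally sequence-specific binding.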

| Sequence | PBM E-score |
| --- | --- |
| AACAACCG | 0.156 |
| ATATCTCG | -0.151 |
| GTGTATGA | 0.262 |
| CAAGGGTC | -0.199 |
| CTAGATCC | -0.22 |
| ACTCTATC | -0.0301 |
| GATAACAC | 0.39 |
| ACAGTAGC | -0.0946 |
| CTATTCGC | -0.117 |
| CTTAACAC | 0.419 |
| CGACCGAA | -0.0499 |
| CTATGTTA | 0.414 |
| CTGTGTGA | 0.247 |
| CCAAAGAA | -0.0602 |
| GTACTACA | 0.369 |
| CAACGGAG | -0.12 |
| GGGTTGGA | -0.133 |
| CTTCACCA | -0.283 |
| ACAATTAT | 0.214 |
| CTGCCATC | -0.239 |
| ACACTGTA | 0.116 |
| GGTTGTAA | 0.342 |
| GGTGTTTA | 0.112 |
| CACACGCG | 0.264 |
| CGTGGCTC | -0.209 |
| AAAGGGAC | -0.2 |

| Sequence | PBM E-score |
| --- | --- |
| AGCATAGG | -0.178 |
| ACTTACAT | 0.43 |
| AGGTAAAC | 0.26 |
| GACCTTGC | -0.356 |
| ATAAAGAA | 0.0809 |
| AAAGCACA | 0.123 |
| CCCATGTA | 0.447 |
| CACATGGC | 0.0319 |
| AGTAAACA | 0.337 |
| CATTCTGA | -0.213 |
| GTTACTGA | 0.171 |
| CAAACATG | 0.34 |
| CATCGGTA | -0.217 |
| ATTAACTC | 0.216 |
| CGAAGCGA | -0.131 |
| GGGTGTTA | 0.195 |
| TATTACAA | 0.416 |
| AAGCATGG | -0.112 |
| ATCTACAG | 0.151 |
| AGCGGCTA | -0.0688 |
| TAACATGA | 0.462 |
| CGATGTAA | 0.417 |
| GGAAAGTA | -0.136 |
| ACACACGC | 0.288 |
| CCCCCCGG | -0.366 |
| ATGTACAC | 0.43 |

| Sequence | PBM E-score |
| --- | --- |
| ATTCCTGA | -0.0807 |
| ATGTATAA | 0.395 |
| ATGAAGAC | 0.028 |
| GAGCTACC | -0.059 |
| GACTTACA | 0.274 |
| CTGTACAC | 0.291 |
| ACTTTGGA | 0.136 |
| ATATTGGG | -0.261 |
| CCACGATC | 0.172 |
| GGTTTACA | 0.396 |
| ACCACGAC | -0.0364 |
| ACATGAAT | 0.371 |
| AATCCTTG | 0.103 |
| TGCAGCAA | -0.0391 |
| ACATGGTC | 0.308 |
| CCTTTACC | -0.204 |
| ATGTACAA | 0.433 |
| CGGTGTCA | -0.0723 |
| ATGGTCAC | -0.0853 |
| ATCTGGGG | -0.267 |
| TCTTGTAA | 0.439 |
| CACATGAC | 0.267 |
| TCACACAA | 0.23 |
| ATGTTAAG | 0.445 |
| ACGACATA | 0.134 |
| ACACGATA | 0.433 |

| Sequence | PBM E-score |
| --- | --- |
| AGTTGAAA | 0.0609 |
| CGTAAAAA | 0.345 |
| CTTACAAA | 0.232 |
| GCAACATA | 0.219 |
| AGTGTATA | 0.114 |
| TGCGTAAA | 0.441 |
| CCAGTGAC | -0.125 |
| AGGTACAT | 0.288 |
| TCTTGTCA | 0.219 |
| GCCTCTGA | -0.251 |
| ACTTGTTA | 0.259 |
| AGTTATAA | 0.172 |
| AGGTACAA | 0.21 |
| CCCGACAG | -0.191 |
| CGTTAACA | 0.34 |
| GCAGTTTA | 0.00455 |
| AAACGCGT | 0.312 |
| ACAACATA | 0.382 |
| AGATGTTA | 0.201 |
| ACTTTAGA | -0.0293 |
| ACACGCAC | 0.382 |
| GCGCAACC | -0.228 |
| CAGCTACC | -0.168 |
| ATTTTACG | 0.31 |
| ACGGCCAC | -0.128 |
| GAAGCTAA | -0.0677 |

| Sequence | PBM E-score |
| --- | --- |
| CGTTTTTA | 0.253 |
| GTACGACA | 0.196 |
| ACATATGT | 0.369 |
| TGCCTCCA | -0.233 |
| ACACGTAT | 0.369 |
| AGCACGAT | 0.147 |
| ACGACATG | 0.382 |
| GCTAACAA | 0.164 |
| ATTGTAAA | 0.374 |
| CTCAACAA | 0.302 |
| GTTTACAA | 0.425 |
| ATGTACGA | 0.281 |
| CGTAATAA | 0.378 |
| CTTGTTAC | 0.274 |
| CTGGATCC | -0.25 |
| ATCAAGTA | 0.217 |
| ATTTGTAA | 0.344 |
| CCCTGACG | -0.351 |
| CCTTCAAC | 0.058 |
| ATATGTTC | 0.198 |
| CACCGACG | 0.00164 |
| AACATACG | 0.363 |
| AAATATTA | 0.317 |
| ACGGGACT | -0.101 |
| TAACATCA | 0.338 |
| CTTGTATA | 0.289 |

| Sequence | PBM E-score |
| --- | --- |
| ATCGCTGC | -0.136 |
| CCTCTTCG | -0.127 |
| AACGTGTC | 0.263 |
| GTAATAAC | 0.392 |
| ACCATCGT | -0.151 |
| GAGACGAC | -0.19 |
| GATTGTAA | 0.247 |
| GGATGTAC | 0.225 |
| GATGTAGA | 0.314 |
| GTTTTGAA | 0.315 |
| CCATGTCA | 0.333 |
| TGCTAACA | 0.245 |
| ACGCTATA | 0.0242 |
| CTAACAAG | 0.175 |
| ACACATAT | 0.317 |
| CTGGGAGA | -0.262 |
| AGTGCCAG | -0.0844 |
| CCATGTTC | 0.275 |
| GTGTTGCA | 0.187 |
| GAAATAGC | -0.0263 |
| CAAGTACA | 0.266 |
| GAGGCTAC | -0.193 |
| GCTGTGTA | 0.437 |
| CCAGTAGC | -0.157 |
| GCGTTATA | 0.218 |
| ATGCGTTG | 0.205 |

| Sequence | PBM E-score |
| --- | --- |
| GAGTGTAA | 0.295 |
| GCGTTAAC | 0.379 |
| ACACACAT | 0.379 |
| AACTACAT | 0.392 |
| ACTTTCGG | -0.0932 |
| ATGTGTTG | 0.39 |
| ACCATGTA | 0.467 |
| GCACGATA | 0.154 |
| ATTAACCA | 0.0177 |
| AATAATAA | 0.311 |
| CGCTTACA | 0.287 |
| GCGTGTGA | 0.284 |
| GTTTTAAA | 0.22 |
| GCCGCGGC | -0.242 |
| AGCTGCAA | -0.227 |
| TATGTTGA | 0.364 |
| TCAACACA | 0.43 |
| CCTTACAC | 0.334 |
| ACATGGAG | 0.262 |
| CCGTTGTC | 0.0589 |
| GGGTTCGA | -0.248 |
| CACTGCGA | -0.0249 |
| CGCTAAAC | 0.0834 |
| ACATATTA | 0.389 |
| ACCTGAGT | 0.0645 |
| CTACATGC | 0.429 |

| Sequence | PBM E-score |
| --- | --- |
| CGTCCACA | -0.0612 |
| GGTGTTAC | 0.223 |
| ACCACCGT | -0.0982 |
| CTAACATA | 0.273 |
| CCCCATTC | -0.266 |
| TCATGAGA | 0.0706 |
| AAGTAAAG | 0.0486 |
| GAGACGGA | -0.095 |
| AATACACA | 0.467 |
| AAATCCGC | -0.125 |
| ATAAGCAG | -0.00191 |
| CACACGGG | 0.218 |
| ATCTACAC | 0.45 |
| GACACGAC | 0.394 |
| CGTTTAAG | -0.102 |
| TAACCGCA | 0.0481 |
| CTAGGCGC | -0.158 |
| CAACACAC | 0.349 |
| TACACATA | 0.408 |
| ATCTACTA | 0.193 |
| GACGTGAA | -0.0003 |
| GATGTCAA | 0.194 |
| CGTAAGAA | 0.106 |
| GACAACAC | 0.319 |
| CACAACAC | 0.306 |
| GACACATA | 0.26 |

| Sequence | PBM E-score |
| --- | --- |
| CAACGGTC | -0.0538 |
| TCTGTAAA | 0.278 |
| GCAGCTCA | -0.181 |
| CGCGTATA | 0.372 |
| ATGTAGGC | 0.169 |
| CTGTTGTA | 0.253 |
| ACTTTACA | 0.429 |
| TCATGCCA | 0.0681 |
| AGTTAACT | 0.129 |
| ACGTATTG | 0.292 |
| CTACGTAA | 0.318 |
| AGTGTTTA | 0.299 |
| GTGTTATA | 0.444 |
| CGGTGGAC | -0.136 |
| CAAGATAG | -0.0379 |
| AAGTTAAT | 0.187 |
| ACCGAGGC | -0.359 |
| ACACGCTA | 0.414 |
| ACAACACA | 0.405 |
